Common to all, as to assay type: functional
Experiment [1] concerns the target Solute carrier family 2, facilitated glucose transporter member 1 (Homo sapiens) (UniProt P11166). Description: ST_JUDE_LEISH: Cytotoxicity at 2uM final concentration against transgenic Leishmania Mexicana promastigotes LmGLUT1 that are glucose transport deficient and complemented with the human glucose transporter GLUT1. Activity is measured by DNA content using SYBR green in vitro.

The target in experiment [2] is Hexose transporter 1 (Plasmodium falciparum) (UniProt O97467). The experiment in a line: ST_JUDE_LEISH: Cytotoxicity at 2uM final concentration against transgenic Leishmania Mexicana promastigotes LmPfHT that are glucose transport deficient and complemented with the Plasmodium falciparum hexose transporter. Activity is measured by DNA content using SYBR green in vitro.

The target of experiment [3] is Glucose transporter (Leishmania mexicana) (UniProt O61059). Description: ST_JUDE_LEISH: Cytotoxicity at 2uM final concentration against transgenic Leishmania Mexicana promastigotes LmGT2 that are glucose transport deficient and complemented with the L. Mexicana glucose transporter 2. Activity is measured by DNA content using SYBR green in vitro.

Sequence of Solute carrier family 2, facilitated glucose transporter member 1 (Homo sapiens) (P11166 whole entry): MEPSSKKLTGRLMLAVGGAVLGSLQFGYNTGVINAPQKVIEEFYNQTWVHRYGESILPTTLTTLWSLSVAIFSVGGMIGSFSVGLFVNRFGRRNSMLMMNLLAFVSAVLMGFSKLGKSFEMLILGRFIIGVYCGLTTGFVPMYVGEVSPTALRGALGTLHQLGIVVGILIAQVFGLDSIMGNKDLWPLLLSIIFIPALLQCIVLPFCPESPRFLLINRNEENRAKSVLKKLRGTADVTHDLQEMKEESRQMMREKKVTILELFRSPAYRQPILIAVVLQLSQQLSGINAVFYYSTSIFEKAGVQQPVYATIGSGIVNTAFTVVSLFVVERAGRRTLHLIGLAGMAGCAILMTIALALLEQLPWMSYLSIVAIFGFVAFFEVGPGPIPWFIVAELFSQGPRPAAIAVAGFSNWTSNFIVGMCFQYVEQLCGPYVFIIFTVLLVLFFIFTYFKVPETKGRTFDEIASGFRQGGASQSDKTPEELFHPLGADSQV

One may read the inhibition as the relative decrease from the control value, in per cent. With `N#Cc1ccc2[nH]c(-c3ccccc3)nc2c1`, the inhibition in experiment [1] was 7.3%; in experiment [2] it was 6.06%; in experiment [3] it was 5.78%.
The corresponding values for `O=[N+]([O-])c1cccc(CNCC2CCN(Cc3ccc(C(F)(F)F)cc3)CC2)c1` are 0.44%, 5.74% and 6.41%.
`Cc1cc(Br)cnc1CCCCNc1cc(=O)c2ccccc2[nH]1`: the inhibition in experiment [1] amounted to 4.59%; in experiment [2], 6.14%; in experiment [3], 4.81%.
Take `O=[N+]([O-])c1ccc(C2=NN(S(=O)(=O)c3c(Cl)cc(Cl)cc3Cl)CCCC2)cc1`: the inhibition in experiment [1] was 0.34%; in experiment [2], 0.56%; in experiment [3], -0.34%.
Consider `Cc1ccccc1CNc1noc(-c2c(-c3ccccc3)noc2C)n1`, for which the inhibition in experiment [1] is -2.97%; in experiment [2], 2.16%; in experiment [3], 6.28%.
For the compound `CCn1ccc2c(N3CCCC3=O)cc(C(=O)N[C@@H](Cc3ccccc3)[C@H](O)CNCc3cccc(OC)c3)cc21`, the inhibition in experiment [1] stood at 1.06%; in experiment [2], 1.98%; in experiment [3], 0.14%.
The corresponding values for `Oc1ccc(Cl)c2c1C(c1ccccc1)=NCC2` are -1.17%, -0.25% and 1.69%.
For the compound `c1ccc(COc2ccc(Nc3ncnc4ccc(-c5ccc(CN6CCSCC6)o5)cc34)cc2)cc1`, the results for the inhibition in experiment [1], in experiment [2] and in experiment [3] were 10.9%, 7.33% and 7.66%, respectively.
For the compound `NC(=O)Nc1ccc2c(Nc3ccc(OCc4ccccc4)cc3)ncnc2c1`, the inhibition in experiment [1] is -1.45%; in experiment [2], -0.35%; in experiment [3] it was -2.05%.
Regarding `CC(C)(CNC(=O)C1CCN(CC2CCCCC2)CC1)c1nc(-c2ccc(Cl)c(O)c2)c(-c2ccncc2)[nH]1`, the figures for the inhibition in experiment [1], in experiment [2] and in experiment [3] were 1.84%, 0.23% and 2.71%, respectively.
As to `N#Cc1ccc(N/C(=N\c2cccc(Cl)c2Cl)NCc2ccc(Cl)cc2Cl)c(O)c1`, the figures for the inhibition in experiment [1], in experiment [2] and in experiment [3] were 9.71%, 9.71% and 9.16%, respectively.
As to `CCCCNCc1ccc(-c2nc(CN(CCCn3ccnc3)C(=O)C3COc4ccccc4O3)cs2)cc1` (stereo not given), the inhibition in experiment [1] is 0.43%; in experiment [2] it was 4.78%; in experiment [3] it was -0.46%.
Regarding `O=C(NCCCCN1CCC(c2ccc3c(c2OCCN2CCCC2)CCCC3)CC1)c1ccc(-c2ccc(C(F)(F)F)cc2)cc1`, the inhibition in experiment [1] was determined as 3.42%; in experiment [2], 5.87%; in experiment [3], 4%.
`O=[N+]([O-])c1ccccc1C=NN=c1cc[nH]c2ccccc12`: the inhibition in experiment [1] was -2.55%; in experiment [2], 1.68%; in experiment [3], -0.01%.
On to `CCOC(=O)N1CCC(NC(=O)c2ccc(C(C)(C)C)cc2OC)CC1`, for which the inhibition in experiment [1] was 3.46%; in experiment [2], 3.5%; in experiment [3] it was 3.13%.
Regarding `COc1ccc(CCNC(=O)c2cnc3c(c2)nc(-c2c[nH]c(-c4ccccc4)n2)n3CCc2c[nH]cn2)cc1`, the inhibition was 1% in experiment [1], -1.24% in experiment [2] and 2.62% in experiment [3].
For the compound `O=C(O)CCSSc1cccc[n+]1[O-]`, the results for the inhibition in experiment [1], in experiment [2] and in experiment [3] were 29.9%, 48.3% and 3.25%, respectively.
On to `OC(CNC1CCCCC1)Cn1c2ccccc2c2ccccc21` (stereo not given), for which the inhibition stood at 9.36% in experiment [1], 7.72% in experiment [2] and 3.35% in experiment [3].
In the case of `Cc1cccc2nc(-c3ccc(-c4cccc(CN5CCN(CC6CCCN(C)C6)CC5)c4)s3)[nH]c12` (stereo not given), the inhibition was 7.18% in experiment [1], -3.27% in experiment [2] and 0.69% in experiment [3].
For `O=C(/C=C/c1ccc(Cl)c(Cl)c1)NCCCCCN1CCC(NC(=S)Nc2ccc(Cl)cc2Cl)CC1`, in that order: 8.85%, 9.09% and 7.71%.
Consider `OCCN1CCN(Cc2ccc(-c3cccc(-c4nc5ccccc5[nH]4)c3)cc2)CC1`, for which the values for the inhibition in experiment [1], in experiment [2] and in experiment [3] were -1.4%, -2.88% and -1.5%, respectively.
Regarding `Cc1nnsc1C(=O)Nc1cccc(-c2cccc(-c3nc4cccc(C)c4[nH]3)c2)c1`, the inhibition was -0.36% in experiment [1], -1.04% in experiment [2] and -5.1% in experiment [3].
As to `COc1ccc(-c2cc(Nc3nc(-c4cccc(Cl)c4)nc4ccccc34)ccn2)cc1`, the values for the inhibition in experiment [1], in experiment [2] and in experiment [3] were 1.11%, 0.61% and -0.05%, respectively.
For `O=C(NC1CCN(Cc2ccccc2)CC1)c1ccc2c(=O)n(Cc3ccc(Cl)cc3)c(=S)[nH]c2c1`, the inhibition in experiment [1] is 0.69%; in experiment [2], -0.17%; in experiment [3], 1.31%.
Consider `Oc1cc(Nc2ccnc3cc(-c4ccc(CN5CCCCC5)o4)c(Cl)cc23)c(Cl)cc1F`, for which the inhibition was found to be 1.26% in experiment [1], 1.8% in experiment [2] and 1.57% in experiment [3].
On to `Oc1c(C(Nc2nc3ccccc3s2)c2ccccc2)ccc2cccnc12` (stereo not given), for which the inhibition was 2.66% in experiment [1], 3.92% in experiment [2] and -1.54% in experiment [3].
The corresponding values for `Cc1cc(N(C)C)nc(Nc2ccc(NC(=O)c3ccccc3F)cc2)n1` are 1.36%, 12.2% and 2.04%.
With `CCN(CC)CCN(Cc1ccc(-c2ccc(C(F)(F)F)cc2)cc1)C(=O)Cn1c(CCc2cc(F)cc(F)c2F)nc(=O)c2ccccc21`, the inhibition in experiment [1] was 2.05%; in experiment [2], 0.76%; in experiment [3], -0.7%.
Take `COc1cc2nc(N3CCC(CNC(=O)c4ccc(C(C)=O)cc4)CC3)nc(N)c2cc1OC`: the inhibition in experiment [1] stood at 2.39%; in experiment [2] it was 2.18%; in experiment [3], 3.9%.
For `CC(C)COc1ccc(Cl)cc1Cc1ccc(-c2nc3cc(F)c(F)cc3[nH]2)o1`, in that order: 3.02%, 1.87% and 1.02%.
For `CC1(C)CCCN(C(=O)c2cccc(-n3nc(-c4ccc(Cl)cc4)cc3N)c2)C1`, the inhibition is 2.79% in experiment [1], 1.98% in experiment [2] and 2.07% in experiment [3].
Regarding `COc1ccc(N2CCN(CCc3ccc(NC(=O)c4ccc([N+](=O)[O-])cc4)cc3)CC2)c(OC)c1`, the inhibition is 9.1% in experiment [1], 6.72% in experiment [2] and 6.07% in experiment [3].
For `COc1ccc2nccc(NCC3(O)CCN(CCc4ccc5c(c4)OCCO5)CC3)c2n1`, in that order: 4.99%, 4.58% and 0.15%.
For `CC(Oc1ccc(Cl)cc1)C(=O)Nc1cc(C(F)(F)F)ccc1-n1cncn1` (stereo not given), in that order: 2.69%, 3.5% and 3.88%.
With `Cc1cc(NCCC(=O)NCc2cccc(F)c2)nc(Nc2ccccc2)n1`, the inhibition in experiment [1] was 8.44%; in experiment [2] it was 7.08%; in experiment [3], -6.28%.

These data come from ChEMBL document CHEMBL3433997, “St. Jude Leishmania screening dataset” (2016).
